# Source: PubChem BioAssay
# ELG1 repair inh – qHTS screen for small molecules that inhibit ELG1-dependent DNA repair in human embryonic kidney (HEK293T) cells expressing luciferase-tagged ELG1 | HEK293T ELG1-luciferase reporter, luminescence, 16 h; DNA damage induced by 5-fluorouridine | Potency, µM (doses to about 46.1 µM), hits mostly inhibitors | actives 2.3% (n = 330,000) | AID 504467, 2011; also: nearly all actives have a fitted effect of over 55% in size
#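 DMSO vehicle served as the neutral condition. Each well held 2,000 cells given 5-fluorouridine plus compound; after 16 hr at 37 °C/5% CO2, ONE-Glo was added and luciferase measured 30 min later.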
# FBPA coupling cs – qHTS Assay for Inhibitors of Fructose-1,6-bisphosphate Aldolase from Giardia Lamblia: Coupling assay counterscreen; actives 0.67% (n = 290,000); activity change, negative = inhibition, % at 58.2 µM, hits read low; coupling enzyme system counterscreen, AmpLite Red fluorescence; in the data active = activity change below about -30%
#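 Final compound at 57.5 uM, incubated 10 min at RT with coupling enzyme reagent (glyceraldehyde-3-phosphate), then 20 min with substrate and AmpLite Red detection. Fluorescence read at 525/598 nm; tests interference with the coupling assay, not aldolase inhibition.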
# RORgamma inh – qHTS for inhibitors of ROR gamma transcriptional activity; Nuclear receptor ROR-gamma (Mus musculus), P51450; Drosophila S2 Gal4-RORgamma UAS-luciferase reporter, 20 h; Potency, µM (highest dose often 53.6 µM), usual class: inhibitors; actives 5.4% (n = 310,000); also: nearly all actives have a fitted effect of over 60% in size
# Target sequence (P51450 whole entry, looked up, the tested form may be a part): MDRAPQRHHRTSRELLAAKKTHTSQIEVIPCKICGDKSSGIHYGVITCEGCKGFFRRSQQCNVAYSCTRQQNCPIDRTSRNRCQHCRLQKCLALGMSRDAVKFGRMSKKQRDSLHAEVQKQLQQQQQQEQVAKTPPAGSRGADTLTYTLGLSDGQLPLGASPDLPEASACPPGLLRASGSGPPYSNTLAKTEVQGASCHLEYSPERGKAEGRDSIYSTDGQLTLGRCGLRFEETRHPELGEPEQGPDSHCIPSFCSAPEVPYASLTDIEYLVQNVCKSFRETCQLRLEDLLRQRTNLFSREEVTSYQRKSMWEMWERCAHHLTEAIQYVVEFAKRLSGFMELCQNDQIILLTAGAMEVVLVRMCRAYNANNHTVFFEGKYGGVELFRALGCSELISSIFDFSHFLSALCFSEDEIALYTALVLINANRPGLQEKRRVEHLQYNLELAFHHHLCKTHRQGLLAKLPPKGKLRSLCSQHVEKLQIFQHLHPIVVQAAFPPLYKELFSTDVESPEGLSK
#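 Drosophila Schneider cells stably carrying a metallothionein-driven Gal4 DBD–ROR gamma fusion and a UAS-Photinus luciferase reporter were exposed to compound for 1 hr, then induced with copper sulfate (700 uM final) for 20 hr at ambient temperature before luminescence reading.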
# Gal4-VP16 FLuc – VP16 counterscreen qHTS for inhibitors of ROR gamma transcriptional activity; Drosophila S2 Gal4-VP16 UAS-luciferase, luminescence, 20 h; Potency, µM (doses to about 53.6 µM), most hits filed as inhibitors; actives 3.5% (n = 310,000); AID 2546, 2010;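 also: Gal4-VP16 expression switched on by copper sulfate through the metallothionein promoter; nearly all actives have a fitted effect of over 50% in size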
# TSHR antagonist – Antagonists of the Thyroid Stimulating Hormone Receptor: HTS campaign. AID 504810, 2011. actives 0.2% (n = 330,000). activity change, negative = inhibition, % at 11.5 µM. TSHR-expressing cells, TSH-stimulated cAMP HTRF, 2 h; active compounds read low;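 active = activity change below a set negative limit, meaning inhibition stronger than a set level, cut at about -70% in these data; inconclusive = activity change between two set negative limits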
#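 Freshly harvested TSHR cells receive pin-tooled compound, then EC80 TSH at 4nM final. After 2 hours at 37 deg C, antibody in lysis buffer and cAMP-d2 are added; 30 minutes at ambient temperature precede the HTRF read.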
# A number is an active result; i = inactive; ? = inconclusive; nt = no result shown; [ ] = remark or other dose. Shown are actives, neighbours in structure and some others; about 8% of the full set was active somewhere. Unless noted, calls follow the shape of the dose curve; as a rule, active = well fitted curve in the direction sought with a large enough effect; inconclusive = small, poorly fitted or top-dose-only effect, or another doubt; inactive = no such curve, though single readings can be large; an effect the other way counts as inactive or inconclusive.
SMILES,ELG1 repair inh,FBPA coupling cs,RORgamma inh,Gal4-VP16 FLuc,TSHR antagonist
N#CCCS(=O)(=O)c1ccccc1,nt,i,i,i,nt
Cc1nc2ncnn2c(N2CCC(C(=O)NC3CCCC3)CC2)c1Cc1ccccc1,i,i,i,i,i
Cc1ccc(NC(=O)CN(C)C(=O)c2cccnc2Nc2cccc(C(F)(F)F)c2)cc1,?,nt,?,13µM,i
CC1CCN(c2c(NCC3CCC(C(=O)NCCCc4ccccc4)CC3)c(=O)c2=O)CC1 (stereo not drawn),10µM,i,i,i,i
N#Cc1cc2ccccc2nc1SCc1ccccn1,?,i,6.3µM,?,i
COC(=O)c1ccc(NC(=O)c2ccc3nc(C)sc3c2)cc1,?,i,i[1.91 µM],i,i
Cc1noc2ncnc(N3CCCCC3)c12,i,i,i,i,i
CC(C)(C)c1cc(C(=O)NNc2cc(C(F)(F)F)ccc2Cl)n(Cc2ccccc2)n1,?,i,?,8.91µM,i
O=C(/C=C/c1ccc(Cl)cc1)NC(=S)NN1CCCCC1c1cccnc1 (stereo not drawn),i,i,2µM,?,i
N#C/C(=C(O)\C=C\c1ccccc1)c1nc2ccccc2[nH]1,i,i,2µM,i,i
O=C(Nc1cccc(-c2csc(Nc3cccc(C(F)(F)F)c3)n2)c1)c1ccccc1,20.6µM,i,?,i,i
O=C(CN1C(=O)NC2(CCCCC2)C1=O)Nc1ccccc1N1CCCC1,i,nt,nt,nt,i
COc1ccc(S(=O)(=O)N2CC(C)N(C(=O)N(C)C)C2C(C)C)cc1 (stereo not drawn),i,i,i,i,i
O=C1c2ccccc2C(=O)c2c1cccc2N(CCO)CCO,i,i,?,i,i
Cc1ccccc1CS(=O)(=O)CCC(=O)NCCCN1CCN(c2ccccc2F)CC1,i,i,i,i,i
COc1cc(N)c(Cc2nccc3cc(OC)c(OC)cc23)cc1OC,?,-30.6,i,i,i
COc1cc2c(cc1OC)CN(c1nc(CN3CCCC3)nc3sc(C)c(C)c13)CC2,?,i,?,i,i
O=c1c2ccccc2[nH]c(=S)n1CCCN1CCC(Cc2ccccc2)CC1,i,i,7.94µM,?,i
O=C(Nc1cccc(Br)c1)c1cc(S(=O)(=O)N2CCOCC2)cs1,16µM,nt,?,i,i
COCCNC(=S)N=Nc1c(O)[nH]c2c(C)cc(C)cc12,i,i,2.24µM,7.94µM,i
COc1ccc(Cl)cc1NC(=O)C/C(C)=N/NC(=O)Cc1ccccc1,i,i,?,i,i
CC(C)N(Cc1nccn1C)C(=O)c1cc(COc2ccc3ncccc3c2)on1,i,i,i,?,i
CC(=O)Nc1ccc(C(=O)OCC(=O)N2CCC(Cc3ccccc3)CC2)cc1,6.51µM,nt,nt,nt,i
CCCCn1c(NC(=O)c2ccccc2Cl)c(C#N)c2nc3ccccc3nc21,23.1µM,i,i,?,i
COc1ccccc1/C=C1\S/C(=N/NC(=O)c2cccc(Br)c2)NC1=O,i,i,0.32µM,0.56µM,i
COc1cc(C(=O)Nc2cc(S(C)(=O)=O)ccc2Cl)ccc1OCC(=O)N1CCOCC1,i,nt,nt,nt,i
